DUX4 inh – DUX4-mediated transcription inhibition. 293T-iDUX4 ZSCAN4-Gaussia luciferase reporter, 24 h; hits give low values. activity change, negative = inhibition, % (test concentration not listed). hit rate 0.8% among 37,000;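 active = mean inhibition of at least 10% in the main channel, exceeding the control channel by a set limit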
Each line names hits and unclear results; the compound was inactive in the other large screens; ! = repeats disagree. Shown is part of a subset that was picked to be rich in hits.

C[C@H]1CN([C@@H](C)CO)C(=O)c2c(c3ccccc3n2C)-c2ccccc2CO[C@@H]1CN(C)Cc1cccc(C(=O)O)c1	none
COc1ccccc1CN1CC[C@@H]2[C@H](CO)Nc3ccc(C#Cc4ccccc4)cc3[C@@H]21	none
O=S(=O)(Cc1ccccc1)N1CCCCN2[C@@H](CO)[C@@H](c3ccc(-c4cccnc4)cc3)[C@@H]2C1	none
C[C@@H]1CN([C@H](C)CO)C(=O)CCCn2cc(nn2)CO[C@@H]1CN(C)Cc1ccc(C(F)(F)F)cc1	none
COc1cccc(S(=O)(=O)N2CCCCN3[C@@H](CO)[C@@H](c4ccc(C#CCC(C)C)cc4)[C@@H]3C2)c1	DUX4 inh -29.8
Cc1ccc(S(=O)(=O)N2C[C@@H]3N[C@H](C2)C3c2ccc(-c3cccc(C#N)c3)cc2)cc1 (stereo partly specified)	DUX4 inh -43!
CN1CCCCN2[C@H](CO)[C@H](c3ccc(C#Cc4ccccc4F)cc3)[C@@H]2C1	none
COc1ccccc1-c1ccc(C2[C@@H]3CN(S(=O)(=O)c4ccc(C)cc4)C[C@H]2N3)cc1 (stereo partly specified)	DUX4 inh -34!
CCCNC(=O)[C@@H]1[C@@H](CO)[C@@H]2Cn3c(ccc(C4=CCCC4)c3=O)[C@H]1N2C(=O)CC	none
CC(=O)N1CC2(C1)[C@H](c1ccccc1)[C@H](CO)N2C(=O)c1ccncc1	none
O=C(C[C@@H]1C[C@H]2c3cc(NC(=O)Nc4ccccc4F)ccc3O[C@H]2[C@@H](CO)O1)NCc1ccc(Oc2ccccc2)cc1	none
COc1ccccc1CN1C[C@@H]2N[C@H](C1)C2c1ccc(-c2ccncc2)cc1 (stereo partly specified)	DUX4 inh -13.9!
O=C(CC1CC1)N1CC(=O)N2[C@H](C1)[C@@H](c1ccc(-c3ccccc3)cc1)[C@@H]2CO	none
CC(C)CC#Cc1ccc([C@H]2[C@H]3CN(C(=O)NC(C)C)CC(=O)N3[C@H]2CO)cc1	none
COc1cccc(C#Cc2ccc3c(c2)[C@H]2[C@H](CCN2C(=O)c2ccc(F)cc2)[C@H](CO)N3)c1	none
CC(=O)N1[C@H](CO)[C@@H](c2ccccc2)C12CN(C(=O)c1ccccn1)C2	none
OC[C@H]1[C@H](c2ccc(Br)cc2)[C@H]2CN(Cc3cncnc3)CCCCN21	none
CCC(=O)N1C[C@@H](C)[C@H](OC)CN(C)C(=O)c2cc(NC(=O)c3cc(C)on3)ccc2OC[C@H]1C	none
COc1ccc(C#Cc2ccc3c(c2)[C@@H]2[C@@H](CCN2C(=O)c2ccccc2F)[C@H](CO)N3C)cc1	none
COc1ccc(S(=O)(=O)N2[C@@H]3CNC[C@H]2C3c2ccc(-c3ccccc3OC)cc2)cc1 (stereo partly specified)	none
C[C@H]1CN([C@@H](C)CO)C(=O)c2c(c3ccccc3n2C)-c2ccccc2CO[C@@H]1CN(C)Cc1cccc(O)c1	DUX4 inh -45
CC(C)CC#Cc1ccc([C@@H]2[C@@H](CO)N3CCCCN(S(=O)(=O)Cc4ccccc4)C[C@@H]23)cc1	DUX4 inh -14.0
COc1ccc(NC(=O)N(C)C[C@@H]2OCCCC[C@H](C)Oc3ccc(NC(=O)CCCN(C)C)cc3C(=O)N([C@@H](C)CO)C[C@H]2C)cc1	none
CC(C)CC#Cc1ccc([C@H]2[C@H]3CN(C(=O)c4cccc(F)c4)CC(=O)N3[C@H]2CO)cc1	none
Cc1ccc(S(=O)(=O)N2[C@@H]3CNC[C@H]2C3c2ccc(-c3cccnc3)cc2)cc1 (stereo partly specified)	none
CC(=O)N(C)C[C@H]1[C@@H](c2ccc(-c3cccc(C#N)c3)cc2)[C@@H](CO)N1C(C)=O	none
COc1cccc(-c2ccc(C3[C@H]4CNC[C@@H]3N4S(=O)(=O)c3cn(C)cn3)cc2)c1 (stereo partly specified)	none
CC(C)C#Cc1ccc([C@@H]2[C@H]3CN(C(=O)c4ccc(F)cc4)CCCCN3[C@H]2CO)cc1	DUX4 inh -26
CC(C)CC#Cc1ccc([C@H]2[C@H](CO)N3CCCCN(S(=O)(=O)Cc4ccccc4)C[C@@H]23)cc1	none
CN(C)C(=O)[C@@H]1[C@@H](CO)[C@@H]2Cn3c(ccc(C4=CCCCC4)c3=O)[C@@H]2N1Cc1ccc2c(c1)OCO2	DUX4 inh -15
C[C@@H]1CN([C@@H](C)CO)C(=O)c2ccccc2-c2ccccc2CO[C@@H]1CN(C)Cc1ccc(F)cc1	none
CN(C)C(=O)c1ccc(-c2ccc(C3[C@@H]4CN(S(=O)(=O)Cc5ccccc5)C[C@H]3N4)cc2)cc1 (stereo partly specified)	none
O=C(c1ccccc1F)N1CC[C@H]2[C@H](CO)Nc3ccc(C#Cc4ccc(F)cc4)cc3[C@H]21	none
CNC[C@H]1Oc2ncc(C#CC3(O)CCCC3)cc2C(=O)N([C@H](C)CO)C[C@H]1C	none
CC[C@H]1CC=CC[C@H](C)Oc2ccccc2C(=O)N(C)[C@@H](Cc2ccccc2)C(=O)N1 (mixture of isomers)	none
CCNC(=O)[C@H]1[C@H](CO)[C@H]2Cn3c(ccc(C4=CCCCC4)c3=O)[C@H]2N1Cc1ccc2c(c1)OCO2	none
CN1CCCCN2[C@H](C1)[C@H](c1ccc(C#Cc3ccccc3F)cc1)[C@@H]2CO	none
COCC(=O)N1CCC2(CC1)CN(S(C)(=O)=O)[C@@H](CO)c1c2c2ccc(OC)cc2n1C	none
C[C@@H]1CCCCO[C@@H](CN(C)Cc2ccc(C(=O)Nc3ccccc3N)cc2)[C@@H](C)CN([C@H](C)CO)C(=O)c2cc(N(C)C)ccc2O1	none
N#Cc1cccc(-c2ccc(C3[C@@H]4CN(S(=O)(=O)c5ccccc5F)C[C@H]3N4)cc2)c1 (stereo partly specified)	DUX4 inh -54!
CC(C)CC#Cc1ccc([C@H]2[C@H](CO)N3C(=O)CN(C(=O)c4cccc(F)c4)C[C@@H]23)cc1	DUX4 inh -38
COc1ccc2c3c(n(C)c2c1)[C@@H](CO)N(C)CC31CN(C(=O)Nc2cccc(F)c2)C1	none
O=C(Cc1ccccc1)N1CC[C@@H]2[C@@H](CO)Nc3ccc(-c4ccccc4F)cc3[C@@H]21	none
COc1cc(CN2CC3(CCN(C(=O)NC(C)C)CC3)c3c(n(C)c4cc(OC)ccc34)[C@@H]2CO)cc(OC)c1	none
CC(C)CC#Cc1ccc([C@@H]2[C@H]3CN(S(=O)(=O)Cc4ccccc4)CCCCN3[C@H]2CO)cc1	none
Cc1noc(C)c1NC(=O)N1C[C@@H](O)COC[C@@H]2O[C@@H](CC(=O)N[C@@H]3CCN(Cc4ccccc4)C3)CC[C@H]21	none
CN1c2ccc(-c3ccccc3F)cc2[C@@H]2[C@@H](CCN2C(=O)c2ccccn2)[C@H]1CO	none
C/C=C/c1ccc([C@H]2[C@@H](CO)N(C(C)=O)C23CN(C(=O)c2ccc(F)cc2)C3)cc1	none
CCCN(C)C[C@H]1OCCCC[C@H](C)Oc2ccc(NC(=O)c3ccncc3)cc2C(=O)N([C@H](C)CO)C[C@H]1C	none
N#Cc1cccc(-c2ccc(C3[C@@H]4CN(S(=O)(=O)c5ccccc5)C[C@H]3N4)cc2)c1 (stereo partly specified)	DUX4 inh -41!
COc1ccc2c3c([nH]c2c1)[C@H](CO)N(C)CC31CN(C(=O)Nc2c(C)noc2C)C1	none
COc1ccc2c3c(n(C)c2c1)[C@@H](CO)N(Cc1cccnc1)CC31CN(Cc2cccnc2)C1	none
COc1ccc2c3c(n(C)c2c1)[C@H](CO)N(C)CC31CCN(C(=O)C2CCC2)CC1	none
O=C1N[C@@H](Cc2ccccc2)COCc2cn(nn2)CC[C@@H]1Cc1ccc(Cl)cc1	none
C[C@@H]1C(=O)N[C@@H](c2ccc(F)cc2)CC=CC[C@H](C)Oc2ccccc2C(=O)N1C (mixture of isomers)	none

Assay outcomes deposited in PubChem by Broad Institute.
